Activity calls are given as the source filed them.
Tests used:
[1] = small molecules captured by biotinylated probe aFSTL3 – biochemical, small-molecule microarray, fluorescence 635/667, stem cell growth factor project, primary screen (AID 1064); conditions: higher = more signal;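 note: measures binding of the biotinylated anti-FSTL3 antibody to printed compounds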
[2] = binders from COS7 lysate, DM2A8 probe, primary screen, torsin A project, cell lysate, small-molecule microarray, fluorescence 635/667 (AID 1065); conditions: higher = more signal, COS7 lysate expressing mutant human TOR1A
[3] = small molecules captured by biotinylated probe aFGF2 – biochemical, small-molecule microarray, fluorescence 635/667, stem cell growth factor project, primary screen (AID 1067); conditions: higher = more signal;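 note: measures binding of biotinylated aFGF2 protein to printed compounds on slides; z-score merges feature fluorescence and signal-to-noise across triplicate slides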
[4] = small molecules captured by biotinylated probe aFGF10 – biochemical, small-molecule microarray, fluorescence 635/667, stem cell growth factor project, primary screen (AID 1071); conditions: higher = more signal;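 note: score merges 667 nm spot intensity and signal to noise from triplicate slides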
[5] = molecular target: Neurogenic locus notch homolog protein 2 (Homo sapiens) (UniProt Q04721); experiment: small molecules binding Notch2 protein – biochemical, small-molecule microarray, 635 nm fluorescence, stem cell growth factors, primary screen (AID 1073); conditions: higher = more signal
Sequence of Neurogenic locus notch homolog protein 2 (Homo sapiens) (Q04721 whole entry, looked up, canonical isoform): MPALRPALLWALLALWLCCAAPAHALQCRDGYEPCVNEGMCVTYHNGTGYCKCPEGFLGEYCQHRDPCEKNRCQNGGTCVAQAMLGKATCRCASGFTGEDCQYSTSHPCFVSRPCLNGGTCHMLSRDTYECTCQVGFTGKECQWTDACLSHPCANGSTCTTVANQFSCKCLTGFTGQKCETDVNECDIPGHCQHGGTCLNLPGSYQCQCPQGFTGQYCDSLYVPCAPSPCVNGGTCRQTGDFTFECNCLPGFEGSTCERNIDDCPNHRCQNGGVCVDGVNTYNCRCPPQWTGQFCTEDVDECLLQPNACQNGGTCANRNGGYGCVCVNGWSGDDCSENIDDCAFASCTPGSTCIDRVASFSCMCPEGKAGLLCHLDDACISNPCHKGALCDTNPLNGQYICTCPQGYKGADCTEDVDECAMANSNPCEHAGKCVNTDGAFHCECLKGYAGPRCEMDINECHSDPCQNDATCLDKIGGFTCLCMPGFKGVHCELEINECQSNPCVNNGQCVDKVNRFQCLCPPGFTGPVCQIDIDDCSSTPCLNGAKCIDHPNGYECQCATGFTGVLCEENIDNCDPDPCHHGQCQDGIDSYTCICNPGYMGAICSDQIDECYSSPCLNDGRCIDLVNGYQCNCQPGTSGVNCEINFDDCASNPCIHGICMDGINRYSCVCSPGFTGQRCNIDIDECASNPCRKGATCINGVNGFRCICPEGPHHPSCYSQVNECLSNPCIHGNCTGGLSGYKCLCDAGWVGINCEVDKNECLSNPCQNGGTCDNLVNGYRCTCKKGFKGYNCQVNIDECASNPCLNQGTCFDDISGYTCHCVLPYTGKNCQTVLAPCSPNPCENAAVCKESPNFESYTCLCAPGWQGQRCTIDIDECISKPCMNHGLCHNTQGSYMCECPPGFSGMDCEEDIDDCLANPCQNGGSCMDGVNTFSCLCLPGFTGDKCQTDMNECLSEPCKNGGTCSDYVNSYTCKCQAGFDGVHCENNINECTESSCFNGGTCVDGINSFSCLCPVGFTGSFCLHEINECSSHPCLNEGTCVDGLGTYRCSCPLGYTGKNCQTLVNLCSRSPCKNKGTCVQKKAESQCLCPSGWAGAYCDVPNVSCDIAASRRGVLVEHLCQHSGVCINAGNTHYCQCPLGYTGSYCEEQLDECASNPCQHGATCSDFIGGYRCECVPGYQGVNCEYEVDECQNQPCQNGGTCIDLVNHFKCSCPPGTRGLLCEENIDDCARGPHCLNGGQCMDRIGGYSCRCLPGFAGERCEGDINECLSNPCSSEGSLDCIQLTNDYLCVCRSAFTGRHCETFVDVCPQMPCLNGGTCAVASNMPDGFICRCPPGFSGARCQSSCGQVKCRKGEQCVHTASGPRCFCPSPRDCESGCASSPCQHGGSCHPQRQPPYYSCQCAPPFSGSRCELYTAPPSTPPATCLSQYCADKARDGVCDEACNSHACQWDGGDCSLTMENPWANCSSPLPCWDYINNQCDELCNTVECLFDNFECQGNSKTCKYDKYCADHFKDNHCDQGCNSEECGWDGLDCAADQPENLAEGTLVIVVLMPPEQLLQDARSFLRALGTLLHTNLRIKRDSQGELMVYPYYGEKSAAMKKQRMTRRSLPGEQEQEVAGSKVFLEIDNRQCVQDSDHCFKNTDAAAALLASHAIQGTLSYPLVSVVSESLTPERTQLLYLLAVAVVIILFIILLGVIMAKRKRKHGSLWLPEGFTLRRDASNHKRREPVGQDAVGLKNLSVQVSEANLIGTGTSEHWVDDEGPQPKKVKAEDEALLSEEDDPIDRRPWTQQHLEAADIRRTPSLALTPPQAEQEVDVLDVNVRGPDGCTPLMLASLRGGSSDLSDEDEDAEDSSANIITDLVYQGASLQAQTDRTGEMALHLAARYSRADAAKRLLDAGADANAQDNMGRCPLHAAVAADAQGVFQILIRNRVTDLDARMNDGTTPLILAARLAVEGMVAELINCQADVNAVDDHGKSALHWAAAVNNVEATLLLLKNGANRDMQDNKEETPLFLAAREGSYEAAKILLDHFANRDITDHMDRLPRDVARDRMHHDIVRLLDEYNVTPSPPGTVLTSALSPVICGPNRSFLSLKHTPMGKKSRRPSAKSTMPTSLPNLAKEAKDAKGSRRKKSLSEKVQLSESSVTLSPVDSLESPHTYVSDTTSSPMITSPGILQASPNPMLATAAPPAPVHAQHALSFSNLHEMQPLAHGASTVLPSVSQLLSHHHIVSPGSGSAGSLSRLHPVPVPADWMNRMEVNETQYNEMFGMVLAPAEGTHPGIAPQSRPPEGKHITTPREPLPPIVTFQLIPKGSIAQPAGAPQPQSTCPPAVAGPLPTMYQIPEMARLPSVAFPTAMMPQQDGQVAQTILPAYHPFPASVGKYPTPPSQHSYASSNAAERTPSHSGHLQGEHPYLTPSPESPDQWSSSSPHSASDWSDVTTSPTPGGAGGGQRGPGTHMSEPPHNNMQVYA

[6] = molecular target: Pro-neuregulin-1, membrane-bound isoform (Homo sapiens) (UniProt Q02297); experiment: small molecules binding neuregulin-1 protein – biochemical, small-molecule microarray, fluorescence 635/667, psychiatric disease protein project, primary screen (AID 1075); conditions: NRG1 binding, 635 nm fluorescence, higher = more signal;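 note: score combines 667 nm spot fluorescence with signal to noise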
Sequence of Pro-neuregulin-1, membrane-bound isoform (Homo sapiens) (Q02297 whole entry, looked up, the tested form may be a part, canonical isoform): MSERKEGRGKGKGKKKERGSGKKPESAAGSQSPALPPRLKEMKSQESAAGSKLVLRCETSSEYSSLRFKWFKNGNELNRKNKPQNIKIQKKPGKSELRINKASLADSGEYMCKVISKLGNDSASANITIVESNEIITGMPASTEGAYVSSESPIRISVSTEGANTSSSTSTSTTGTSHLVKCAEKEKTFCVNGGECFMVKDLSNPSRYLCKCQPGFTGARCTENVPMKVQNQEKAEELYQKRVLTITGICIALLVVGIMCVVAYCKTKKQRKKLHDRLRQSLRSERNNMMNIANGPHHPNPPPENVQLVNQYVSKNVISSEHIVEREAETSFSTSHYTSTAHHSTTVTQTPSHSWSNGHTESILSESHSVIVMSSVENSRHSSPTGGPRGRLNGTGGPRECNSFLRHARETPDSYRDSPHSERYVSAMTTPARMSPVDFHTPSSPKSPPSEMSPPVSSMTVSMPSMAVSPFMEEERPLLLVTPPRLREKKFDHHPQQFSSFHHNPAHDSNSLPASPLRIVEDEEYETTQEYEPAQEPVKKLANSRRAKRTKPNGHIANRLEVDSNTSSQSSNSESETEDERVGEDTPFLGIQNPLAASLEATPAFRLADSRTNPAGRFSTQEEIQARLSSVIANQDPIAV

[7] = test system: Neuregulin-1 EGF-like domain; experiment: small molecules binding NRG1 EGF domain – biochemical, small-molecule microarray, 635 nm fluorescence, primary screen (AID 1081); conditions: higher = more signal;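 note: binding of the protein to compounds printed on small-molecule microarray slides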
[8] = FRG1 expression reporter modulators in myotubes – cell-based, C2C12 myotubes, firefly/Renilla luciferase, luminescence, FRG1 inhibition for FSHD, primary screen (AID 1084); conditions: FRG1 promoter luciferase, higher = more signal, called active from +8 up or from −8 down
[9] = small molecules captured by biotinylated probe aFST – biochemical, small-molecule microarray, fluorescence 635/667, stem cell growth factor project, primary screen (AID 1086); conditions: higher = more signal;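 note: score merges 667 nm fluorescence with signal-to-noise of each printed compound spot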
[10] = binders of probe aHhip on microarray, primary screen, stem cell growth factor project, biochemical, small-molecule microarray, fluorescence 635/667 (AID 1087); conditions: higher = more signal;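 note: score merges spot fluorescence at 667nm with spot signal to noise ratio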

Work on `O=C(Nc1cc(Br)ccc1C(=O)NCc1cccc(O)c1)c1ccccc1` yielded a composite z-score [1] of -0.0036, a composite z-score [2] of 0.296 and a composite z-score [3] of -0.0144. The composite z-score [4] was 0.478, the composite z-score [5] was 0.708 and the composite z-score [6] was 1.95. The composite z-score [7] was 1.15, the z-score [8] was -1.07 (inactive) and the composite z-score [9] was 0.395. The composite z-score [10] was -0.318.

With `C=C[C@@H](O)[C@H]1CC(c2ccccc2)=NO1` the composite z-score [1] was -0.0317, the composite z-score [2] was -0.1 and the composite z-score [3] was -0.0692. The composite z-score [4] was -0.105, the composite z-score [5] was -0.138 and the composite z-score [6] was -0.37. For the same compound, the composite z-score [7] was -0.262, the z-score [8] was 1.6 (inactive) and the composite z-score [9] was 0.266. The composite z-score [10] was 0.172.

For `Cc1cc(C)c(C(O)C2C=CC3C(=O)N(c4ccccc4)C(=O)C3N2Nc2ccccc2)c(C)c1` (stereo not given), the composite z-score [1] was 0.175, the composite z-score [2] was 0.668 and the composite z-score [3] was 0.216. It also gave a composite z-score [4] of 1.08, a composite z-score [5] of 1.56 and a composite z-score [6] of 1.99. The composite z-score [7] was 1.22, the z-score [8] was 0.423 (inactive) and the composite z-score [9] was 1.25. The composite z-score [10] was -0.189.

`COC(=O)[C@@]1(Cc2ccc(F)cc2)[C@H]2c3cc(C(=O)N4CCCC4)n(Cc4ccccc4)c3C[C@H]2CN1C(=O)c1ccccc1` showed a composite z-score [1] of 0.106, a composite z-score [2] of -0.663 and a composite z-score [3] of 0.0451. For the same compound, the composite z-score [4] was 0.19, the composite z-score [5] was 1.56 and the composite z-score [6] was 1.83. For the same compound, the composite z-score [7] was 1.12, the z-score [8] was 1.2 (inactive) and the composite z-score [9] was 1.23. It also gave a composite z-score [10] of 0.0578.

`CCCC=C(CCC)[C@@H](NC(=O)Cc1ccccc1)c1ccc(C(=O)OC)cc1` gave a composite z-score [1] of 1.22, a composite z-score [2] of -0.0985 and a composite z-score [3] of 0.254. The composite z-score [4] was 0.536, the composite z-score [5] was 1.13 and the composite z-score [6] was 0.807. For the same compound, the composite z-score [7] was 0.606, the z-score [8] was -0.26 (inactive) and the composite z-score [9] was 0.94. It also gave a composite z-score [10] of 3.03.

Work on `CC1=C2[C@@H](CCc3ccccc3)OB(O)C[C@@H]2[C@@H]2C(=O)C=CC(=O)[C@@H]2C1` yielded a composite z-score [1] of -0.741, a composite z-score [2] of 0.654 and a composite z-score [3] of -0.0887. It also gave a composite z-score [4] of 1.13, a composite z-score [5] of 1.38 and a composite z-score [6] of 0.51. For the same compound, the composite z-score [7] was 0.976, the z-score [8] was -1.57 (inactive) and the composite z-score [9] was 0.32. It also gave a composite z-score [10] of -0.16.

`O=C(NCc1ccccc1)[C@]1(Cc2ccccc2)N=C(c2ccc(OCCCO)cc2)O[C@@H]1c1ccccc1` gave a composite z-score [1] of 0.78, a composite z-score [2] of -0.136 and a composite z-score [3] of -0.0499. For the same compound, the composite z-score [4] was 0.885, the composite z-score [5] was 1.46 and the composite z-score [6] was 1.31. For the same compound, the composite z-score [7] was 0.93, the z-score [8] was -2.57 (inactive) and the composite z-score [9] was 0.662. It also gave a composite z-score [10] of 0.0024.

Compound `CCOC(=O)C1=CCC(c2cccc(Cl)c2)O1` (stereo not given) has a composite z-score [1] of -0.267, a composite z-score [2] of 0.491 and a composite z-score [3] of -0.0036. It also gave a composite z-score [4] of 0.0428, a composite z-score [5] of 0.105 and a composite z-score [6] of 1.06. The composite z-score [7] was 0.575, the z-score [8] was -0.242 (inactive) and the composite z-score [9] was 0.0826. The composite z-score [10] was -0.131.

Work on `COCCOC(=O)N1C(=O)[C@@]2(c3cc(C#CCNC(N)=O)ccc31)[C@H](C(=O)N1CCCCCCC1)[C@H]1C(=O)O[C@H](c3ccccc3)[C@H](c3ccccc3)N1[C@@H]2c1ccc(OCCO)cc1` yielded a composite z-score [1] of 1.03, a composite z-score [2] of 0.303 and a composite z-score [3] of -0.0024. For the same compound, the composite z-score [4] was 0.578, the composite z-score [5] was 0.754 and the composite z-score [6] was 0.446. For the same compound, the composite z-score [7] was 0.0222, the z-score [8] was -0.557 (inactive) and the composite z-score [9] was 0.7. For the same compound, the composite z-score [10] was 0.443.

`C=CCC(OC(C)=O)[C@@H]1[C@@H](N(Cc2cc3ccccc3o2)C(=O)Cc2ccc(OC)cc2)c2cc(OCCCO)ccc2N1C(=O)c1ccc(-c2ccccc2)cc1` (stereo not given in full) gave a composite z-score [1] of 0.378, a composite z-score [2] of 0.459 and a composite z-score [3] of -0.0601. It also gave a composite z-score [4] of -0.204, a composite z-score [5] of -0.4 and a composite z-score [6] of -0.294. For the same compound, the composite z-score [7] was -0.529, the z-score [8] was -0.199 (inactive) and the composite z-score [9] was 0.182. The composite z-score [10] was 0.251.

`COCCOC(=O)N1C(=O)[C@@]2(c3cc(C#CCNC(N)=O)ccc31)[C@H](C(N)=O)[C@H]1C(=O)O[C@H](c3ccccc3)[C@H](c3ccccc3)N1[C@@H]2c1ccc(OCCO)cc1` gave a composite z-score [1] of -0.147, a composite z-score [2] of 0.0525 and a composite z-score [3] of -0.0139. It also gave a composite z-score [4] of 0.309, a composite z-score [5] of 1.16 and a composite z-score [6] of 0.564. The composite z-score [7] was 0.342, the z-score [8] was 1.34 (inactive) and the composite z-score [9] was 0.459. The composite z-score [10] was -0.0427.

`CC(C)CCC[C@@H](C)[C@H]1CC[C@@]2(C)C3=C(CC[C@]12C)[C@@]1(C)CC[C@H](OC(=O)C(C)(C)C)C(C)(C)C1CC3` (stereo not given in full) gave a composite z-score [1] of -0.441, a composite z-score [2] of 0.39 and a composite z-score [3] of -0.0609. For the same compound, the composite z-score [4] was 0.298, the composite z-score [5] was 0.575 and the composite z-score [6] was -0.036. For the same compound, the composite z-score [7] was 0.307, the z-score [8] was -0.987 (inactive) and the composite z-score [9] was 0.0166. It also gave a composite z-score [10] of -0.0296.

Work on `COCC1=C([C@H](O)CCc2ccccc2)[C@H](CO)[C@@H]2C(=O)N(C)C(=O)[C@@H]2C1` yielded a composite z-score [1] of -0.479, a composite z-score [2] of 0.24 and a composite z-score [3] of -0.235. It also gave a composite z-score [4] of 0.367, a composite z-score [5] of 0.396 and a composite z-score [6] of 0.378. For the same compound, the composite z-score [7] was 0.15, the z-score [8] was -2.22 (inactive) and the composite z-score [9] was -0.0346. The composite z-score [10] was -0.226.

With `CC(C)CNC(=O)[C@@]1(c2ccc([N+](=O)[O-])cc2)CC(=O)N(C(C)C)[C@@H]1c1ccc(CO)cc1` the composite z-score [1] was 0.722, the composite z-score [2] was -0.187 and the composite z-score [3] was -0.137. The composite z-score [4] was -0.138, the composite z-score [5] was -0.205 and the composite z-score [6] was 1.95. The composite z-score [7] was 0.55, the z-score [8] was -0.696 (inactive) and the composite z-score [9] was -0.761. It also gave a composite z-score [10] of -0.0252.

For `COC(=O)C(CC#Cc1ccc2c(c1)[C@]1(C(=O)N2)[C@H](C(=O)N2CCc3cc(OC)c(OC)cc3C2)[C@H]2C(=O)O[C@H](c3ccccc3)[C@H](c3ccccc3)N2[C@@H]1c1ccc(O)cc1)C(=O)OC`, the composite z-score [1] was 0.145, the composite z-score [2] was 0.305 and the composite z-score [3] was 0.0276. The composite z-score [4] was 0.734, the composite z-score [5] was 1.32 and the composite z-score [6] was 1.69. The composite z-score [7] was 1.35, the z-score [8] was 1.77 (inactive) and the composite z-score [9] was 0.288. It also gave a composite z-score [10] of 0.644.

With `COCCOC(=O)N1C(=O)[C@@]2(c3ccccc31)[C@H](c1ccccc1OCCO)N1[C@H](c3ccccc3)[C@H](c3ccccc3)OC(=O)[C@H]1[C@@H]2C(=O)N1CCc2cc(OC)c(OC)cc2C1` the composite z-score [1] was 0.184, the composite z-score [2] was 0.124 and the composite z-score [3] was 0.071. For the same compound, the composite z-score [4] was 0.336, the composite z-score [5] was 0.403 and the composite z-score [6] was 0.982. The composite z-score [7] was 1.25, the z-score [8] was -1.61 (inactive) and the composite z-score [9] was 0.356. It also gave a composite z-score [10] of 0.28.

`COc1ccc([Si](C)(C)[C@@H]2[C@@H](CCO)O[C@]3(C(=O)N(Cc4ccccc4)c4ccc(N5CCCCC5=O)cc43)[C@H]2C)cc1` gave a composite z-score [1] of -0.389, a composite z-score [2] of 0.942 and a composite z-score [3] of 0.0026. For the same compound, the composite z-score [4] was 0.711, the composite z-score [5] was 1.06 and the composite z-score [6] was 0.965. For the same compound, the composite z-score [7] was 1.15, the z-score [8] was -4.38 (inactive) and the composite z-score [9] was 0.566. It also gave a composite z-score [10] of -0.0645.

Source: PubChem BioAssay
